The values below come from ChEMBL document CHEMBL3988442, “University of Dundee, Small-Polar-MMV Screening Library” (2021).

Among all 48,000 compounds or so, about 13,000 (27%) showed an effect of 50% or more. Some of the results follow.

The test system of the experiment is Wolbachia pipientis. Kind of experiment: Anti-Wolbachia Cell-Based Screen. The experiment is classed as functional. Also on record: scale not given: in the data most compounds retested in dose-response had high values. The note with it: 5 µM.
In the case of `Cc1nc(CN(C)Cc2nc(-c3ccccc3)no2)co1`, the “Percent Effect” value was -6.169%.

With `Cc1cc(C)c(CNc2cnn(CC(O)CN(C)C)c2)c(C)c1` (stereo not drawn), the “Percent Effect” value is on record as 97.23%.

Regarding `CC(C)c1ncc2c(n1)CN(Cc1nc(Cc3ccccc3)no1)CC2`, the “Percent Effect” value is given as -0.3417%.

As for `CNc1cc(CNC(=O)c2cccnc2)nc(-c2ccncc2)n1`, the “Percent Effect” value is reported as 94.55%.

Regarding `CC(=O)N[C@@H]1C[C@H](Cc2ccccc2)O[C@H](c2ccc(C(=O)O)cc2)C1`, the “Percent Effect” value was -2.466%.

For the compound `O=C(CC1CCC2(CC1)CCN(Cc1ccncc1)CC2)N1CCCC1.O=C(O)C(F)(F)F`, the “Percent Effect” value came out at 108.9%.

As for `COc1ccccc1OCc1nc2cc3c(cc2c(=O)o1)OCCCO3`, the “Percent Effect” value is listed as -14.32%.

As for `CC(C)CN1C[C@@H]2CN(c3cnccn3)C[C@@H]2C1=O`, the “Percent Effect” value was -19.41%.

Take `CCN1CCOCC12CCN(c1cnccn1)CC2.O=C(O)C(F)(F)F`: the “Percent Effect” value is reported as 94.98%.

Regarding `CC(C)Cn1ncc2cc(C(=O)N(C)CCc3ccccc3)cnc21`, the “Percent Effect” value is given as 7.152%.

Take `Cc1noc(C2CCN(C(=O)c3ccc(N(C)C)nc3)CC2)n1`: the “Percent Effect” value is reported as -12.04%.

As to `COc1ccc(CNC[C@H]2COCc3nc4cc(F)ccc4n32)cc1`, the “Percent Effect” value is reported as -1.545%.

Take `Cc1nc(-c2cc(Cl)c3c(c2)CC(CN)O3)c[nH]1` (stereo not drawn): the “Percent Effect” value was 12.8%.

For the compound `Nc1ncnc2nc(C3CCN(C(=O)Cc4ccccc4)C3)ccc12` (stereo not drawn), the “Percent Effect” value is 78.69%.

With `CN(CCO)Cc1nnc(C2CCN(C3CCCCC3)CC2)n1C`, the “Percent Effect” value is 6.504%.

For `CC(C)Nc1nc2c(cc1C(=O)NCC1CC1)CCN(C)CC2.O=C(O)C(F)(F)F.O=C(O)C(F)(F)F`, the “Percent Effect” value is 0.01551%.

As to `O=C(NCCC(=O)N1CCCc2ccccc21)c1c(F)cccc1F`, the “Percent Effect” value is 120%.

Turning to `CN(CC1=CCCN(CCc2ccccn2)C1)C(=O)c1ccco1`, the “Percent Effect” value was 0.7414%.

For `O=C(NC[C@H]1OC[C@@H](NC2CCC(F)(F)CC2)[C@@H]1O)Nc1ccccc1`, the “Percent Effect” value was -10.14%.

`COc1cccc2c(=O)n(CCN3CCNCC3)cnc12`: the “Percent Effect” value was 4.244%.

For `CC(C)=CCN1CCC2(CC1)c1ccccc1[C@@H](N1CCSCC1)[C@@H]2O`, the “Percent Effect” value is on record as 17.95%.

Regarding `Cn1c(Nc2cn[nH]c2)c(C#N)c(=O)n(C)c1=O`, the “Percent Effect” value is given as -4.688%.

In the case of `Cc1ncc(-c2ccnc(N[C@@H](C)CO)n2)c(C2CCCCC2)n1`, the “Percent Effect” value came to 99.14%.

In the case of `CCc1noc(CSc2n[nH]c(-c3ccccn3)n2)n1`, the “Percent Effect” value was determined as -7.886%.

Regarding `Cc1nnc(N2CCC(CNC(=O)OC(C)(C)C)CC2)c(C#N)c1C`, the “Percent Effect” value was -3.272%.

For `CC(=O)NC(C)(C)C(=O)Nc1ncc(Cc2ccc(C)c(F)c2)s1`, the “Percent Effect” value was 7.127%.

With `O=C(O)C1CCCCN1C(=O)c1cccc(C(F)(F)F)c1` (stereo not drawn), the “Percent Effect” value was 1.382%.

With `O=C([C@H]1C[C@@H]2CN(c3ncc(F)cn3)C[C@H]1O2)N1CCCC1`, the “Percent Effect” value is 104.9%.

Turning to `COc1ncccc1C(=O)Nc1ccccc1-c1ccc(=O)n(C)n1`, the “Percent Effect” value is recorded as -13.19%.

`CCc1cnc(C)nc1NC(C)C(=O)Nc1cc(F)ccc1C` (stereo not drawn): the “Percent Effect” value was -2.868%.

In the case of `CC1(C(=O)N2CCSCC2)CNCCO1` (stereo not drawn), the “Percent Effect” value is listed as 81.85%.

For the compound `Cc1nn(C)c(C)c1-c1c(-c2ccccc2)ncn1[C@H](CO)C(=O)O`, the “Percent Effect” value is given as -8.389%.

In the case of `Cc1cc(NC(=O)CN2CCn3c(nnc3C(C)C)C2)no1`, the “Percent Effect” value was 1.243%.

In the case of `CN1CCC/C1=N\S(=O)(=O)c1ccc(NC(=O)c2ccco2)cc1`, the “Percent Effect” value was 116.6%.

For the compound `CC(CNCC1(S(C)(=O)=O)CCOCC1)c1ccc(F)cc1` (stereo not drawn), the “Percent Effect” value is on record as 6.37%.

Regarding `CCC(C)Oc1cc(C(=O)Nc2nccs2)ccn1` (stereo not drawn), the “Percent Effect” value was -12.97%.

For the compound `CCC1CN(CC(=O)N2CCC2)CCN1CCOC` (stereo not drawn), the “Percent Effect” value is 4.498%.

On to `Cn1ccnc1CN1CCC2(CC1)CN(Cc1cccnc1)C(=O)CO2.O=C(O)C(F)(F)F.O=C(O)C(F)(F)F`, for which the “Percent Effect” value is -2.822%.

Regarding `CC(NC(=O)NCc1cccc(Cl)c1)(C(=O)O)c1ccco1` (stereo not drawn), the “Percent Effect” value was 5.605%.

As to `O=C(c1ccco1)N1CC[C@@H](N2CCOCC2)[C@@H]1Cc1ccccc1`, the “Percent Effect” value was -19.81%.

For the compound `Cc1cc(NC(=O)Cn2cc(C#N)c(=O)c3cc(Br)ccc32)no1`, the “Percent Effect” value worked out at -1.057%.

As to `Cc1nc(N2CCN(C(=O)c3ccccc3)CC2)c2c(n1)c(C)nn2C`, the “Percent Effect” value stood at 38.43%.

As for `CN1CCC(N(C)CCC(=O)N2CCC(Cc3ccc(F)cc3)CC2)C1` (stereo not drawn), the “Percent Effect” value is on record as -0.3221%.

With `CC(C)Nc1ncnc2c1CCN(Cc1nccn1C)CC2.O=C(O)C(F)(F)F.O=C(O)C(F)(F)F`, the “Percent Effect” value is -25.56%.

Consider `Cc1ccc(S(=O)(=O)NC(=O)C2(c3ccc(F)cc3)CCC2)c(C)c1`, for which the “Percent Effect” value amounted to 80.83%.

As to `N#Cc1c(N)nc2c(c1C1CCOC1)CCc1cc(O)ccc1-2` (stereo not drawn), the “Percent Effect” value came to 95.46%.

As for `CCc1ncc(CNCc2cccnc2N(C)C)cn1`, the “Percent Effect” value is 101.7%.

As to `COc1ncnc(N)c1CNCC(C)SC` (stereo not drawn), the “Percent Effect” value was found to be 4.865%.

With `CCCN(CCC)C(=O)c1sc(C)nc1C`, the “Percent Effect” value was -0.04444%.

Turning to `Cc1nc2c(C#N)cnn2c(C)c1CCC(=O)N(C)C1CC1`, the “Percent Effect” value turned out to be -17.24%.

As for `CCNC(=O)[C@@H]1C[C@@H](NC(=O)c2cccn2C)CN1CCCSC`, the “Percent Effect” value came out at 111.5%.

As for `Cc1ccc(NC(=O)Cc2cnc3n(C)c(=O)[nH]c(=O)n23)cc1`, the “Percent Effect” value is reported as 128%.

For `Cc1cccc2c1nc(COCC(=O)O)n2-c1ccc(N)nc1`, the “Percent Effect” value is on record as -5.94%.

On to `Cc1cc(NC(=O)NCC(c2ccsc2)N(C)C)n(C)n1` (stereo not drawn), for which the “Percent Effect” value is -2.678%.

For the compound `Cc1ccc(-c2n[nH]cc2CNCC2CCN(CC(C)O)CC2)cc1` (stereo not drawn), the “Percent Effect” value was found to be 92.7%.

With `CC(C)N(C)[C@@H]1CCN(c2ncccn2)[C@H]1Cc1ccncc1.O=C(O)C(F)(F)F.O=C(O)C(F)(F)F`, the “Percent Effect” value was -5.254%.

`Cc1ncc2c(n1)CN(Cc1noc(C3CC3)n1)CC2`: the “Percent Effect” value is reported as 2.312%.

As to `CS(=O)(=O)N1CC[C@H](c2nc3ccc(C(F)(F)F)cc3[nH]2)C1`, the “Percent Effect” value is recorded as 11.72%.

Consider `O=S(=O)(Cc1ccccc1)NCc1ccco1`, for which the “Percent Effect” value is 0.9463%.

On to `CC(C)NC(=O)CC1COC2(CCN(Cc3cccnc3)CC2)C1.O=C(O)C(F)(F)F.O=C(O)C(F)(F)F` (stereo not drawn), for which the “Percent Effect” value was found to be 94.4%.

As to `CC(C)(C)CN[C@@H]1CO[C@H](CNC(=O)Nc2ccccc2)[C@H]1O`, the “Percent Effect” value is recorded as -16.93%.

In the case of `CCC1CN(Cc2nnc(C(C)C)o2)CCC(=O)N1Cc1ccccc1` (stereo not drawn), the “Percent Effect” value is -5.543%.

In the case of `CCOC(=O)NC(CNC(=O)c1cc(Cl)ccn1)CC(C)C` (stereo not drawn), the “Percent Effect” value amounted to 7.591%.

Consider `CC(C)S(=O)(=O)N1CCOC(CCc2ccccc2)C1` (stereo not drawn), for which the “Percent Effect” value is recorded as -8.11%.

As for `COCCN(Cc1ccc(C)cc1)Cc1nccn1C`, the “Percent Effect” value is reported as 5.615%.

Regarding `CCN1CCC(NC(=O)CN2CCCC2Cn2cccn2)CC1` (stereo not drawn), the “Percent Effect” value is 18.69%.

For `CC(C)n1cccc1C(=O)N1CC[C@@H](NC(=O)c2ccccn2)[C@H](O)C1`, the “Percent Effect” value is given as 9.129%.

Regarding `COc1ccccc1[C@@H]1CN(Cc2c(C)noc2C)C[C@H]1C(=O)O`, the “Percent Effect” value was found to be -13.6%.
